A selection: hits, their analogues and other compounds. The true share with any hit is near 19%.
IL-1B inflam inh: blocks inflammasome-driven IL-1 beta release; THP-1 LPS/ATP IL-1B secretion, AlphaLISA, 16 h; active compounds read low; activity change, % at 57.5 µM; hit rate 4.7% among 360,000; AID 743279; in the data active = activity change below about -50%; inconclusive = mostly about -30% to -49%
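Secreted IL-1B measured by AlphaLISA bead assay after 16 h compound exposure of THP-1 cells; compounds (final up to 57.5 uM) added 1 h before LPS (250 ng/mL) and ATP (1.25 mM) stimulation; lower signal means less secretion.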
HT1080 IDH1KD tx: HT-1080 IDH1 knockdown cell toxicity (counter line); HT-1080 IDH1 knockdown viability, ATP luminescence, 48 h; Potency, µM (series often up to 46.1 µM), without a hit: at the top dose activity, negative = toxicity, actives largely listed as cytotoxic; hit rate 2% among 360,000; AID 686971;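 also: potency is read from the fitted curve at half-maximal effect; 0% = DMSO wells and -100% = cell-free medium wells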
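Viability of IDH1-knockdown HT-1080 fibrosarcoma cells was assessed by CellTiter-Glo after 48 h at 37 °C with titrated compound; concentration-effect curves were classified by fit quality and response size.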
HT1080-NT tox: kills 2HG-producing HT-1080-NT fibrosarcoma cells; HT-1080-NT fibrosarcoma viability, CellTiter-Glo ATP luminescence, 48 h; Potency, µM (doses to about 46.1 µM), for inactives: at the top dose activity, negative = less viability, actives largely listed as cytotoxic; hit rate 1.6% among 360,000; AID 686970;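 also: NT is the 2HG producing partner of a matched IDH1 knockdown line; potency is read from the fitted curve at half-maximal effect; 0% = DMSO-treated cells and -100% = media-only wells without cells; nearly all actives have a fitted effect of over 55% in size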
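Compounds were tested in concentration-response format on HT-1080-NT cells for 48 hours at 37 degrees C. Cell viability came from CellTiter-Glo luminescence; curves were classified by r2, response magnitude and activity.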
TDP1 cell noCPT: qHTS for Inhibitors of human tyrosyl-DNA phosphodiesterase 1 (TDP1): qHTS in cells in absence of CPT | hit rate 15% among 420,000 | DT40 Tdp1-/- hTDP1 cells, no CPT, ATP luminescence, 48 h | Potency, µM (titrated, usually from 46.2 µM), for inactives: at the top dose activity change, negative = growth inhibition, usual class: inhibitors | AID 686978, 2013; also: potency is read from the fitted curve at half-maximal effect; nearly all actives have a fitted effect of over 55% in size
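Chicken DT40 Tdp1-/- cells complemented with human TDP1, screened without camptothecin (DMSO vehicle only), 400 cells/well. Compounds pin-transferred, cells incubated at 37 °C for at least 48 hr. Growth read as ATP-dependent luminescence (CellTiter-Glo, 30 min at RT).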
DT40 TDP1 CPT: growth inhibition of DT40 Tdp1-/-;hTDP1 cells with camptothecin (screen for TDP1 inhibitors). chicken DT40 Tdp1-/-;hTDP1 cells + 20 nM CPT, ATP luminescence, 48 h. Potency, µM (titrated, usually from 46.2 µM), for the others: top-dose activity change, negative = growth inhibition, hits mostly inhibitors. hit rate 12% among 420,000; also: potency is read from the fitted curve at half-maximal effect; nearly all actives have a fitted effect of over 55% in size
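Chicken DT40 Tdp1-/- cells complemented with human TDP1, 400 cells/well, exposed to compounds plus 20 nM camptothecin for at least 48 h at 37 C; viability read as ATP content by CellTiter-Glo luminescence.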
Starred values were filed as active, the others as inactive; [ ] = remark or other dose. Unless noted, calls follow the shape of the dose curve; as a rule, active = well fitted curve in the direction sought with a large enough effect; inconclusive = small, poorly fitted or top-dose-only effect, or another doubt; inactive = no such curve, though single readings can be large; an effect the other way counts as inactive or inconclusive. Unless noted, % is scaled to controls: 0 for no effect and ±100 for the full control effect.

For COc1cccc(-n2c(/C=C/c3cccc(C)c3)nc3ccccc3c2=O)c1 the results were TDP1 cell noCPT 23µM* and DT40 TDP1 CPT inconclusive.
O=C1CNC(c2ccccc2Cl)c2cc(Br)ccc2N1 (centres undefined) was read as IL-1B inflam inh -5, HT1080 IDH1KD tx -6%, HT1080-NT tox -19%, TDP1 cell noCPT 8.2µM* and DT40 TDP1 CPT -10%.
Screening O=C1CC23c4ccccc4N4C(=O)CC5OCC=C6CN1C2CC6C5C43 (centres undefined) returned IL-1B inflam inh 1, HT1080 IDH1KD tx 11%, HT1080-NT tox 11%, TDP1 cell noCPT inconclusive and DT40 TDP1 CPT -14%.
CC1CCN(C(=O)C(C)Cl)CC1 (centres undefined) was read as IL-1B inflam inh 8, HT1080 IDH1KD tx 8%, HT1080-NT tox 9%, TDP1 cell noCPT 3% and DT40 TDP1 CPT 4%.
`CC(C)c1ccc(NC(=O)c2ccc3c(c2)CCN3S(=O)(=O)c2ccccc2)cc1` gave TDP1 cell noCPT 5.8µM* and DT40 TDP1 CPT 4.6µM*.
COc1ccc(CNC(=O)CSCc2cnn(-c3ccccc3)c2-n2cccc2)cc1OC was read as TDP1 cell noCPT 13µM* and DT40 TDP1 CPT 15µM*.
Screening Cc1ccc(-n2c(/C=C/c3cccc4ccccc34)nc3ccccc3c2=O)cc1 returned TDP1 cell noCPT 21µM* and DT40 TDP1 CPT inconclusive.
For COc1ccccc1-n1c(O)c(C=NCCN2CCNCC2)c(=O)[nH]c1=O the results were IL-1B inflam inh 28, HT1080 IDH1KD tx 2%, HT1080-NT tox 0%, TDP1 cell noCPT 1% and DT40 TDP1 CPT 8%.
For COC(=O)C1=C(c2cc3ccccc3s2)C[C@@H]2CC[C@H]1N2C(=O)N1CCC(C)CC1 the results were IL-1B inflam inh -19, HT1080 IDH1KD tx -24%, HT1080-NT tox -2%, TDP1 cell noCPT 2.6µM* and DT40 TDP1 CPT 5.2µM*.
N#Cc1ccccc1OCC(=O)N1CCN(CC(=O)Nc2ccc(F)cc2)CC1 was read as IL-1B inflam inh 10, HT1080 IDH1KD tx -2%, HT1080-NT tox 3%, TDP1 cell noCPT -17% and DT40 TDP1 CPT -1%.
Screening CCN(CC)P(=S)(c1c(C)nc2ccccn12)c1c(C)nc2ccccn12 returned IL-1B inflam inh 32, HT1080 IDH1KD tx inconclusive, HT1080-NT tox -12%, TDP1 cell noCPT inconclusive and DT40 TDP1 CPT 26µM*.
N#Cc1ccc(CN2CC[C@@]3(CCCNC3)C2)cc1 was read as TDP1 cell noCPT inconclusive and DT40 TDP1 CPT 4%.
Fc1ccc(C(OCCN2CCN(C/C=C/c3ccccc3)CC2)c2ccc(F)cc2)cc1 was read as TDP1 cell noCPT 3.3µM* and DT40 TDP1 CPT 5.2µM*.
For CCOC(C(=O)OCCCN(CC)CC)(c1ccccc1)c1ccccc1 the results were IL-1B inflam inh inconclusive, HT1080 IDH1KD tx -13%, HT1080-NT tox -13%, TDP1 cell noCPT inconclusive and DT40 TDP1 CPT -18%.
O=C1NCN(c2ccccc2)C12CCN(C[C@H]1COc3ccccc3O1)CC2 was read as TDP1 cell noCPT -25% and DT40 TDP1 CPT 9%.
`COC(=O)C1=C(c2ccc(OCc3ccccc3)cc2)C[C@@H]2CC[C@H]1N2C(=O)NCCCc1ccccc1` gave IL-1B inflam inh -11, HT1080 IDH1KD tx -24%, HT1080-NT tox -1%, TDP1 cell noCPT 13µM* and DT40 TDP1 CPT 15µM*.
O=C1NC(=O)N(CC2CCCO2)C(=O)/C1=C/c1cccs1 (centres undefined) was read as IL-1B inflam inh 37, HT1080 IDH1KD tx 3%, HT1080-NT tox 23%, TDP1 cell noCPT inconclusive and DT40 TDP1 CPT inconclusive.
Screening C=CCn1c(O)c(C(C)=Nc2cccc(C(F)(F)F)c2)c(=O)[nH]c1=O returned IL-1B inflam inh 38, HT1080 IDH1KD tx 3%, HT1080-NT tox 8%, TDP1 cell noCPT -16% and DT40 TDP1 CPT 0%.
Screening O=c1c2ccccc2nc(-c2ccco2)n1-c1ccc(Br)cc1 returned IL-1B inflam inh -17, HT1080 IDH1KD tx -16%, HT1080-NT tox -14%, TDP1 cell noCPT 16µM* and DT40 TDP1 CPT 12µM*.
For CCOC(=O)c1ccc(N2C(=O)c3n[nH]c(-c4cccs4)c3C2c2ccc(OC)cc2OC)cc1 (centres undefined) the results were TDP1 cell noCPT 21µM* and DT40 TDP1 CPT 23µM*.
Screening Cc1oc(-c2cccc(Cl)c2)nc1CN1CCC(C(=O)NCCCN2CCN(c3ccc(F)cc3)CC2)CC1 returned TDP1 cell noCPT 2.9µM* and DT40 TDP1 CPT 4.6µM*.
CCOP(=O)(OCC)/C(=N/OC(=O)c1ccccc1C)C(N)=O was read as IL-1B inflam inh -103*, HT1080 IDH1KD tx inconclusive, HT1080-NT tox -16%, TDP1 cell noCPT 13µM* and DT40 TDP1 CPT inconclusive.
Screening O=S(=O)(c1cccc(C(F)(F)F)c1)N1Cc2ccccc2-n2nncc2C1 returned IL-1B inflam inh 15, HT1080 IDH1KD tx -7%, HT1080-NT tox -8%, TDP1 cell noCPT 9.2µM* and DT40 TDP1 CPT 23µM*.
`O=C(COc1ccccc1Cl)N1CCN(CCc2ccccn2)CC1` gave TDP1 cell noCPT -5% and DT40 TDP1 CPT -1%.
`Fc1ccc(CN2CCN(c3ccc(Cl)cc3)CC2)cc1` gave IL-1B inflam inh 13, HT1080 IDH1KD tx -12%, HT1080-NT tox -10%, TDP1 cell noCPT inconclusive and DT40 TDP1 CPT -28%.
For O=C1CCN(C(=O)CCCn2c(=O)oc3ccccc32)CC1 the results were IL-1B inflam inh 17, HT1080 IDH1KD tx 6%, HT1080-NT tox 3%, TDP1 cell noCPT -5% and DT40 TDP1 CPT 20%.
Screening CN(CC1COc2ccccc2O1)c1nc(-c2cccnc2)nc2ccccc12 (centres undefined) returned IL-1B inflam inh inconclusive, HT1080 IDH1KD tx -3%, HT1080-NT tox -15%, TDP1 cell noCPT 23µM* and DT40 TDP1 CPT 21µM*.
For C=CC[C@@H](CC(=O)N[C@H](CO)Cc1ccccc1)C(=O)NCCOC(=O)[C@@H](CC=C)Cc1ccc(F)cc1 the results were IL-1B inflam inh 21, HT1080 IDH1KD tx -4%, HT1080-NT tox -20%, TDP1 cell noCPT inconclusive and DT40 TDP1 CPT 29µM*.
Screening COc1cccc(CN2CC=C(c3ccc(F)cc3)CC2)c1 returned IL-1B inflam inh -8, HT1080 IDH1KD tx -20%, HT1080-NT tox -10%, TDP1 cell noCPT -9% and DT40 TDP1 CPT -1%.
Screening O=C(O)CCCc1ccc(N(CCCl)CCCl)cc1 returned IL-1B inflam inh -1, HT1080 IDH1KD tx 1%, HT1080-NT tox -7%, TDP1 cell noCPT 0.65µM* and DT40 TDP1 CPT 0.46µM*.

High-throughput results: PubChem, National Center for Advancing Translational Sciences (NCATS)
